# The list is not random: actives were taken first. Their share in the collection is about 11%.
# NIH3T3 tox – Cytotoxic Profiling in NIH 3T3 Cell Line of Diverse Libraries Using Quantitative High-Throughput Screening; NIH 3T3 viability, CellTiter-Glo ATP luminescence, 48-72 h; AID 1345082, 2018; Potency, µM (titrated, usually from 96.7 µM), for inactives: at the top dose activity change, negative = cytotoxicity, actives largely listed as inhibitors; 94,000 tested, 4.3% active; further: nearly all actives have a fitted effect of over 55% in size
#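 NIH 3T3 cells at 400 cells/well received 23 nL of compound by pintool and were incubated 48 or 72 h at 37 °C. Viability was read as ATP-coupled CellTiter-Glo luminescence.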
# hNpr1 antagonist – Natriuretic polypeptide receptor (hNpr1) antagonism - Primary qHTS. HEK293 hNpr1 GloSensor cGMP, ANP-stimulated luminescence. Potency, µM (highest dose often 46.3 µM), without a hit: at the top dose activity change, negative = inhibition, usual class: inhibitors. 76,000 tested, 1.6% active. AID 1347048, 2019; calls by dose curve; further: nearly all actives have a fitted effect of over 60% in size
#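 Compound pre-incubated 30 min at room temperature on GloSensor-loaded HEK293 cells stably carrying hNpr1 and the pGS-40F cGMP biosensor. Stimulation uses hNppA at 0.1 nM final; luminescence is taken at baseline and 20 min post-agonist.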
# Luciferase inh – Firefly luciferase inhibition profiling of diverse chemical library using quantitative high-throughput screening; 76,000 tested, 2.5% active; Potency, µM (titrated, usually from 115 µM), hits mostly inhibitors; purified P. pyralis luciferase, luminescence, biochemical; AID 1347043, 2019; further: nearly all actives have a fitted effect of over 65% in size
# Target sequence (P08659 whole entry, looked up): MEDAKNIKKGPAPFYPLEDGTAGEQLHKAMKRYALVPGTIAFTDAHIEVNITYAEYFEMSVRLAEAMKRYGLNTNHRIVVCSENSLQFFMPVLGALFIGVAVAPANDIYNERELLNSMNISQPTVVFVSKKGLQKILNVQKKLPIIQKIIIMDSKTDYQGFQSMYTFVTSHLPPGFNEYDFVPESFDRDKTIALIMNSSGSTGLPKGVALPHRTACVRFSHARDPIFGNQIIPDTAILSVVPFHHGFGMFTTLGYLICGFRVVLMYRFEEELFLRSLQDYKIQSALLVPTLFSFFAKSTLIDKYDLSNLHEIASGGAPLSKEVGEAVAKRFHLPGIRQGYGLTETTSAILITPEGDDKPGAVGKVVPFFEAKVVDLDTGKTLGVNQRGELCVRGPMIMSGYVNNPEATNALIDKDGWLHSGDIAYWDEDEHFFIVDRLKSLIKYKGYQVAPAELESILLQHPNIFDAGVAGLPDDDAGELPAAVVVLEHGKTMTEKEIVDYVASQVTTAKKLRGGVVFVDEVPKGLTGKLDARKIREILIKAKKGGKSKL
#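 FLuc 10nM, D-luciferin 10uM, ATP 10uM, Mg acetate 10mM, Tris acetate pH 7.5, Tween/BSA; cpd qHTS; enzyme added last; CCD luminescence.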
# HEK293 tox – Cytotoxic Profiling in HEK 293 Cell Line of Diverse Libraries Using Quantitative High-Throughput Screening. AID 1345083, 2018. 94,000 tested, 6.6% active. HEK 293 viability, ATP luminescence (CellTiter-Glo), 48-72 h. Potency, µM (top dose mostly 115 µM), for inactives: top-dose activity change, negative = cytotoxicity, actives largely listed as inhibitors; further: nearly all actives have a fitted effect of over 60% in size
#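 Pintool-delivered compounds were incubated with HEK 293 cells (250 cells/well) at 37 degree Celsius for 48 or 72 hr. ATP-dependent luminescence (CellTiter-Glo) then reported remaining viable cells.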
# The depositor's hits bear a star; i = inactive; ? = inconclusive; · = no result shown; [ ] = dose if it differs, or a comment. Unless noted, the call rests on the fitted dose curve; in most records, active means well fitted curve in the direction sought with a large enough effect; inconclusive means small, poorly fitted or top-dose-only effect, or another doubt; inactive means no such curve, though single readings can be large; an effect the other way counts as inactive or inconclusive. On the % scale 0 is the no-effect control and ±100 the full control effect; potency means the concentration at half of the fitted maximal effect.
SMILES,NIH3T3 tox,hNpr1 antagonist,Luciferase inh,HEK293 tox
CN(C)c1ccc(C(=O)NCC2CCN(c3cc(-c4ccc(F)cc4)[nH]n3)CC2)cc1,?,-23%,?,?
Cc1cccc(N2Cc3c(NCCCO)ncnc3N(C)CC2=O)c1,-27%,·,·,-2%
Cc1cccc(NC(=O)N2CC(Oc3ccccc3-c3nc(-c4ccccc4)no3)C2)c1,-13%,2%,i,-3%
O=C(c1ccc(F)cc1)N1CCCC(CN2CCCC2)CC1 (stereo unspecified),-16%,·,·,0%
Cc1cc(CNC(=O)c2cc(-c3ccco3)nc3c(Cl)cccc23)no1,?,-1%,i,-21%
O=C(Cc1cccc(Cl)c1)N1CCC(C(=O)N2CCC(N3CCCC3=O)CC2)CC1,-23%,·,·,-6%
COCCN1CCCN(C(=O)NCCc2ccccc2)c2ccccc21,?,-13%,i,-27%
O=C(NC1CCCC1)N1CCCC(C(=O)N2CCC(N3Cc4cccn4C3=O)CC2)C1 (stereo unspecified),-15%,·,·,?
CNC(=O)Nc1cccn2nc(-c3ccccc3)nc12,?,-4%,40µM*,?
CC(C(=O)N1CCCN(c2cc(-c3ccc(Cl)cc3)[nH]n2)CC1)c1ccccc1 (stereo unspecified),35µM*,?,?,40µM*
CC(C)C(=O)N1CCC2(CC1)CC(C(=O)N1CCOCC1)N(C)C2 (stereo unspecified),-16%,·,·,-2%
O=C(Nc1ccccc1)N1CCCC(C(=O)N2CCC(c3nc4ncccc4[nH]3)CC2)C1 (stereo unspecified),i,·,·,i
O=C(CNC(=O)c1ccc(-c2cnc3ccccc3c2)cc1)NCc1ccc(F)cc1,-49%,·,·,?
Cc1ccc(-c2noc([C@@H]3C[C@H](NS(=O)(=O)c4ccc5ccccc5c4)CN3C)n2)cc1,?,-22%,20µM*,?
O=C(Nc1cccc(C(F)(F)F)c1)O[C@@H]1CO[C@H]2[C@@H]1OC[C@@H]2n1nnnc1SC1CCCC1,40µM*,?,i,?
COc1cccc(C(=O)NCCNC(=O)c2cccc(-c3cc(F)ccc3OC)c2)c1,45µM*,·,·,?
CC(=O)Nc1cc(C2CC2)nn1C,5%,·,·,3%
C=CCN1C[C@@H]2C[C@@H](C(=O)NC)N(C(=O)Cc3ccccc3)c3cccc(c32)C1=O,?,·,·,-4%[57.5 µM]
CN1CCN(Cc2nnc(C(=O)N3CCC[C@@H]3C(c3ccccc3)c3ccccc3)n2-c2ccccc2)CC1,?,0%,i,?
Cc1ccccc1-c1ccnc(-c2nnc(C)n2Cc2ccncc2)c1,-15%[138 µM],0%[70.6 µM],i,?
CC(C)C[C@@H]1N[C@H](C(=O)NCc2ccccc2)Cc2cn(Cc3cccnc3)c3cccc1c23,?,-21%,i,25µM*
Cc1nn(-c2ccccc2)c2c1C(C(C)C)N(C1CCN(C(=O)c3ccc(C(F)(F)F)cc3)CC1)C2=O (stereo unspecified),0%,·,·,3%
CC(C)(C)c1ccc(-c2cc(C[C@H]3CNCC[C@H]3CC(=O)NCc3cccs3)no2)cc1,?,-8%,i,18µM*
CN1CC(=O)N(c2ccc(Cl)cc2)Cc2c1ncnc2N1CCC(Cc2ccccc2)CC1,?,4%,i,32µM*
Cn1cccc1CN1CCC2(C1)C(=NC1CCCC1)NC(=O)N2c1cc(F)cc(F)c1 (stereo unspecified),?,·,·,-12%
SMILES,NIH3T3 tox,hNpr1 antagonist,Luciferase inh,HEK293 tox
Cn1cnc2cc(-c3ccccc3)cc(C(=O)NCc3cccnc3)c21,?,-5%[70.6 µM],i,-24%[172 µM]
CCC(C)NC(=O)C(NC(=O)c1ccc(OC)cc1)C1CCN(C(=O)c2ccccc2C)CC1 (stereo unspecified),-12%,6%,i,0%
O=C(O)c1cnc(N2CCCCC2)nc1-c1ccccc1,?,8%,i,1%
CC1CCC(NC(=O)c2cc(-c3ccc[nH]3)n[nH]2)CC1 (stereo unspecified),0%,5%,?,5%
COc1ccc(NC(=O)Cn2c(-c3ccc(F)cc3)nc(C)c(CCO)c2=O)cc1Cl,?,-22%,i,35µM*
C=CCNC(=O)c1cnn2ncccc12,-10%[174 µM],-5%[70.6 µM],50µM*,i
O=C(C1CCc2ncc(-c3ccsc3)n2C1)N1CCC(Cc2ccccc2)CC1 (stereo unspecified),-27%,4%,i,-22%
Cc1ccc(-n2c(C3CCN(C(=O)c4ccco4)CC3)n[nH]c2=O)cc1,22µM*,2%,i,6%
O=c1[nH]c(C2CCCN(Cc3ccc(F)cc3)C2)nn1-c1ccc(Cl)cc1 (stereo unspecified),35µM*,12%,i,45µM*
CC(C)(C)c1cc(C[C@@H]2C[C@H](NS(=O)(=O)c3ccccc3)C2(C)C)no1,?,-1%[70.6 µM],i,71µM*
O=C(c1nc(-c2ccc(Cl)cc2)c2ccccn12)N1CCOCC1,?,5%[70.6 µM],i,112µM*
Cc1nc2ccccc2n1Cc1cc(C(=O)N2CCCC2)no1,?,-28%,i,40µM*
O=C(Cc1c[nH]c2ncc(-c3cccnc3)cc12)Nc1ccc(F)cc1,28µM*,-15%[70.6 µM],i,?
Cc1cccc(-n2nc(C)c(CCC(=O)N(C)C(C)C)c2Oc2ccc(F)cc2F)c1,40µM*,?,i,?
O=C(Nc1ccncc1)c1ccnc(-c2nnc3ccc(N4CCOCC4)nn23)c1,89µM*,4%[70.6 µM],i,-6%[172 µM]
COc1ccc(S(=O)(=O)N2CC(n3cnnc3C3CC3)C2)cc1,-28%,·,·,?
Cc1cccc(CNC(=O)C2CCN(C(=O)c3ncn4c3COC(c3ccc(F)cc3)C4)CC2)c1 (stereo unspecified),5%,0%,45µM*,3%
Cc1ncccc1C(=O)N1CC(N(CC(C)C)C2CCN(C)CC2)C1,-18%,·,·,-18%
CCC(C)C(=O)N1CCc2[nH]nc(C(=O)NCCCc3ccccc3)c2C1 (stereo unspecified),?,0%,i,11µM*
CCNC(=O)c1ccc2c(c1)OCCN(c1cccc(OC(F)(F)F)c1)C2,?,-29%[70.6 µM],i,?
COC(=O)N1CCCC(N2C(=O)c3c(c(C)nn3-c3ccccc3)C2C)C1 (stereo unspecified),-26%,·,·,?
Cc1noc(C)c1-c1cc2cc(C(C)C)oc2c(N(C)CCN(C)C)n1,25µM*,-2%[70.6 µM],i,35µM*
COCCNC(=O)c1ccc(CC2CCN(C(=O)Cc3ccccc3)CC2)cc1,-19%,-2%,i,-29%
COc1ccc(C(=O)Nc2ncc(-c3cccc(N(C)C)c3)c3c2OCC3)cc1,?,?,?,100µM*
CC(C)NC(=O)N1CCN(c2nccc(Nc3ccccc3F)n2)CC1,?,·,·,25µM*
COc1ccc(C(=O)NC2CCN(c3ccc4nnc(C)n4n3)C2)cc1 (stereo unspecified),?,·,·,-12%

# Screens from PubChem.
